Data taken from PubChem BioAssay AID588850 (Sanford-Burnham Center for Chemical Genomics, 2011).
“And” between values parts separate entries of the source, which are not always exact repeats. Equal values may be shown once. Out of some 360,000 compounds screened, about 3,100 (0.86%) were called active. The sample holds actives, similar compounds and a random draw of the others, so the mix is not that of the screen.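 Rule for the calls: active = at least 50% inhibition at 5 µM, scaled per plate between neutral and stimulator controls; inactive = the rest.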

test: NF-kB reporter blockers in CF airway cells – cell-based, GFP fluorescence, uHTS, primary screen (AID 588850); conditions: KKLEB NF-kB-GFP reporter, PAF-induced, GFP fluorescence overnight; at 5 µM; stronger effect = higher value;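 note: PAF is a Pseudomonas aeruginosa culture filtrate used as stimulus; plate controls were PAF-stimulated DMSO wells for no effect and unstimulated DMSO wells for full effect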

Compound | inhibition
CC1Cn2c(nnc2-c2cccs2)S1 (centres undefined) | 9.9% (inactive)
COc1ccccc1/C=C/CN1CCC(CO)(Cc2ccccc2)CC1 | 20.7% (inactive)
O=Cc1ccc(OCc2cn3ccccc3n2)cc1 | -22.3% (inactive)
Cc1cc(OC(=O)c2ccccc2Cl)ccc1N1C(=O)CCC1=O | -7.9% (inactive)
COCc1c(C(=O)OCc2c(C)noc2C)oc2ccccc12 | -11.5% (inactive)
CC(Nc1ccc([N+](=O)[O-])cc1[N+](=O)[O-])c1ccccc1 (centres undefined) | 4.8% (inactive)
COCCCNc1ccn2nc(-c3ccc(CC(C)C)cc3)cc2n1 | -77.9% (inactive)
CCOC(=O)N1CCN(C(=O)c2ccccc2SCC(=O)NCC2CCCCC2)CC1 | -2% (inactive)
O=C(Nc1ccc(-n2cccn2)cc1)C1CCN(Cc2ccsc2)CC1 | 9.7% (inactive)
O=C(Nc1nnc(S(=O)(=O)N2CCOCC2)s1)c1cccc(Br)c1 | 13% (inactive)
Cc1ccc(CC(=O)Nc2cccc(C#N)c2)cc1 | -4.9% (inactive)
CCN(CC)S(=O)(=O)c1ccc2[nH]c(=O)cc(C(=O)N(C)C3CCS(=O)(=O)C3)c2c1 (centres undefined) | -1.3% (inactive)
CC(=O)c1cccc(NC(=O)C2CCN(C(=O)c3ccccc3Cl)CC2)c1 | 4.3% (inactive)
CC(C)CC1C(=O)N(Cc2cn(Cc3ccco3)nn2)CCS(=O)(=O)N1Cc1ccc(-c2ccc(Cl)c(Cl)c2)cc1 (centres undefined) | 66.8% (active)
CCOC(=O)CSc1nnc(NC(=O)c2cccc(S(=O)(=O)N3CCCCC3)c2)s1 | 5.1% (inactive)
COc1ccc(OC)c(C2N(c3ccccn3)C(=O)C3CCCN32)c1 (centres undefined) | -3.8% (inactive)
O=C(Nc1cccc2ccccc12)c1[nH]c(-c2ccccc2)c2c1C(=O)N(C1CC1)C2=O | 63.7% (active)
Cc1cccc(C)c1NC(=S)N(Cc1cccnc1)Cc1ccccc1Cl | -1.1% (inactive)
CC(C)CC1(C(=O)NCc2ccccn2)C=CCN1C(=O)c1ccccc1 (centres undefined) | -3.1% (inactive)
Cc1ccc(S(=O)(=O)Nc2ccc(F)c(S(=O)(=O)N3CCOCC3)c2)cc1 | -4.8% (inactive)
O=C(CNC(=O)c1ccccc1)NCC(=O)OCc1ccc(Cl)cc1 | -4.1% (inactive)
COc1cncc(-c2cnc3sc(NCCc4ccccn4)nn23)c1 | 74.1% (active)
Cc1cccc(-n2ncc(Cl)c(Cl)c2=O)c1 | 85.5% (active)
CC(C)(C)NC(=O)Cn1c(SCC(=O)Nc2nccs2)nc2ccccc21 | -6.3% (inactive)

Compound | inhibition
Cc1ccc(C(=O)N2CCN(S(=O)(=O)N3CCOCC3)CC2)cc1 | 15.9% (inactive)
Cc1ccc(N(Cc2cc(=O)[nH]c3ccccc23)C(=O)CCl)cc1 | 63.4% (active)
COc1cc(NC(=O)c2cncc(-c3ccc(C#N)cc3)c2)cc(C(=O)Nc2cccc(C(F)(F)F)c2)c1 | -39% (inactive) and -21.4% (inactive)
Cc1ccc(SCC(=O)c2cc(C)c(OC(=S)N(C)C)c(C)c2)cc1 | 0% (inactive)
Cc1cccc(N(C(=O)Cc2cccs2)C(C(=O)NCc2ccco2)c2ccncc2)c1 (centres undefined) | -3.5% (inactive)
CCNC(=O)C1CCCN(C(=O)c2ccc(OC)cc2OC)CC1 (centres undefined) | -9.2% (inactive)
CCOP(=O)(OCC)C(Cc1ccccc1)N=C(c1ccccc1)c1ccccc1 (centres undefined) | 2.4% (inactive)
COc1ccc(NC(=O)/C(Cl)=C(/Cl)S(=O)Cc2ccc(C)cc2)cn1 (centres undefined) | 90% (active)
Cc1cc(C)n(CC(C)NCc2c(C(=O)N3CCOCC3)nc3c(C)cccn23)n1 (centres undefined) | -0.6% (inactive)
CCCCN(C)c1ccc([N+](=O)[O-])cc1 | -12.3% (inactive)
COc1ccc(-c2cc(C(=O)N(C)Cc3ccc(OC)c(OC)c3OC)c3ccccc3n2)cc1OC | 27% (inactive)
Cc1nnc(NC(=O)CSc2nc(C3CCCCC3)nc3ccccc23)s1 | 22.6% (inactive)
Cc1ccc(N(CCC(=O)O)S(=O)(=O)c2cccc(C(F)(F)F)c2)cc1 | 11% (inactive)
CC(C)Cc1nn2c(=O)cc(O)nc2s1 | -9.2% (inactive)
COc1ccc(-c2cc(C(=O)NCCCN3CCCC3=O)c3ccccc3n2)cc1OC | -14% (inactive)
COc1cc(OC)c(C(=O)NNC(=O)c2ccccc2-n2cccc2)cc1OC | -9.9% (inactive)
O=C(Nc1ccc2oc(-c3ccccc3F)nc2c1)c1ccco1 | -15% (inactive)
COc1ccc(/C(N)=N/OC(=O)Cc2ccccc2)cc1 | -28% (inactive)
CCOc1ccc(C(=O)NC(=S)Nc2ccc(NC(=O)C(C)C)cc2)cc1[N+](=O)[O-] | 0.2% (inactive)
COc1cc(NC(=O)c2ccccc2NS(=O)(=O)c2ccc(Cl)s2)cc(OC)c1 | 49.7% (inactive)
CCN1C(=O)c2cccc3c(S(=O)(=O)Nc4ccccc4O)ccc1c23 | -71.5% (inactive)
CCCCn1c(N)c(N(CC(C)C)C(=O)c2ccc(-n3c(C)ccc3C)cc2)c(=O)[nH]c1=O | 14.1% (inactive)
Cc1ncc(CC(=O)n2cc(C(=O)c3cc(Cl)ccc3O)cn2)s1 | 60.8% (active)
O=c1ccc2c(-c3ccccc3S(=O)(=O)O)c3ccc(O)c(O)c3oc-2c1O | 22% (inactive)

Compound | inhibition
CC1(C)Cc2c(sc3nc(SCC(=O)NCc4ccccc4)n(-c4ccccc4)c(=O)c23)CS1 | 4.3% (inactive)
COc1ccc(NC(=O)C2Cc3c(-c4ccc5c(c4)OCO5)ccnc3O2)cn1 (centres undefined) | 15.9% (inactive)
COc1ccc(S(=O)(=O)/N=C2\C=C(NS(=O)(=O)c3ccccc3)C(=O)c3ccccc32)cc1 | 45% (inactive)
Cc1ccc(NC(=O)Nc2nnc(-c3ccncc3)s2)cc1 | 68% (active)
CC1(C(=O)NS(=O)(=O)c2ccccc2)CCN1C(=O)C/C=C/c1ccccc1 (centres undefined) | 0.3% (inactive)
NS(=O)(=O)c1cc2c(cc1Cl)NC(C(Cl)Cl)NS2(=O)=O (centres undefined) | 22% (inactive)
Cc1ccc(Cn2c(C)c3cnn(CC(=O)NCCN4CCOCC4)c(=O)c3c2C)cc1 | -0.6% (inactive)
CC(C)CCNC(=O)c1[nH]c(C(F)(F)F)nc1-c1ccccc1 | -2.1% (inactive)
CC1CCN(C(=O)c2ccccc2NC(=O)Cc2ccccc2)CC1 | 16.1% (inactive)
CNC[C@H]1Oc2c(NC(=O)C3CCCCC3)cccc2C(=O)N([C@H](C)CO)C[C@@H]1C | 12.4% (inactive)
Cc1ccc(NC(=O)[C@H](Cc2ccccc2)NC(=O)CC[C@H]2O[C@@H](n3ccc(=O)[nH]c3=O)[C@H](O)[C@@H]2O)cc1C | -33.7% (inactive)
CC1=C(C)CC(C(=O)NNC(=O)c2ccccc2O)C(C(=O)O)C1 (centres undefined) | -2.9% (inactive)
CC1(C(=O)Nc2cccc3c2CCCC3)CCN1C(=O)CCc1ccc(Cl)cc1Cl (centres undefined) | -16% (inactive)
COc1cc(C2CC(=O)Oc3cc(OC)c(OC)c(OC)c32)cc(OC)c1OC (centres undefined) | -6.8% (inactive)
Nc1ccc(S(=O)(=O)Nc2nccc(/C=C/c3ccc(Br)s3)n2)cc1 | 14.6% (inactive)
CCOC(=O)c1c(-c2ccccc2)oc2cc(Br)c(O)c(C=O)c12 | 68.5% (active)
O=C(Nc1ccccc1)c1ccccc1Br | -3.5% (inactive)
Cn1c(C(=O)O)ccc1S(=O)(=O)N(Cc1ccccc1)Cc1ccccc1 | -3.7% (inactive)
COc1ccccc1N1CCN(C(=O)c2cc(=O)c3cc(C)cc(C)c3o2)CC1 | 51% (active)
OC[C@@H]1CN(Cc2ccc(-c3ccccc3)cc2)C[C@H](n2cnc3c(NC4CCCC4)ncnc32)O1 | -0.3% (inactive)
O=c1nc(N2CCOCC2)nc2n1CCO2 | -13% (inactive)
O=C(/C(=C/c1cccc(Cl)c1)c1nc2ccccc2[nH]1)c1ccccc1 | 82.3% (active)
COc1ccc2cc(-c3[nH]ncc3CNCCn3nc(C)cc3C)ccc2c1 | -8.4% (inactive)
Cc1noc(C)c1C(=O)N1CCC1(C)C(=O)NS(=O)(=O)c1ccc(C#N)cc1 (centres undefined) | 1.8% (inactive)

Compound | inhibition
NNc1cccc(C=Cc2ccccc2)cc1=O | 3.8% (inactive)
CCOc1ccccc1Oc1cn[nH]c1-c1ccc(OC)cc1O | 13% (inactive)
C=CCSc1nsc(NC(=O)Nc2cccc(C(C)=O)c2)n1 | 86.3% (active)
O=C(Nc1cccc([N+](=O)[O-])c1)N1CCc2ccccc2C1 | 21.9% (inactive)
O=C(CNC(=O)N1CC(=O)Nc2ccccc21)Nc1ccc(Br)cc1F | -4.5% (inactive)
COc1ccc(C2=Nn3c(nnc3-c3ccccc3OC)SC2)cc1OC1CCCC1 | 68.4% (active)
O=C(CC(O)(C(F)(F)F)C(F)(F)F)Nc1ccc(Cl)c(Cl)c1 | 62.4% (active)
O=C(Nc1cccc2ccccc12)c1onc2c1CCCC2 | -10.2% (inactive)
O=C(Nc1ccn(Cc2ccccc2)n1)c1n[nH]c([N+](=O)[O-])c1Cl | -15.6% (inactive)
CCCCCCCCCCCCCCCC(=O)OC/C=C(C)/C=C/C=C(C)/C=C/C1=C(C)CCCC1(C)C | -16.9% (inactive)
C=CCn1c(SCC(=O)c2ccc(Br)cc2)nnc1C(C)NC(=O)Cc1ccc(OC)cc1 (centres undefined) | -6.2% (inactive)
COc1ccc(C(CCN(Cc2ccc(OC)c(OC)c2)C(=O)CCl)c2ccccc2)cc1 (centres undefined) | 82.6% (active)
Nc1nonc1-n1nnc(C(=O)N/N=C/c2ccc(Cl)cc2)c1-c1ccc2c(c1)OCO2 | 52.5% (active)
O=C(COc1ccc(S(=O)(=O)N2CCOCC2)cc1Cl)N1CCOCC1 | 1.5% (inactive)
O=C(Nc1ccc2oc(-c3ccc4ccccc4c3)nc2c1)c1cccs1 | 51.3% (active)
COc1ccc(CC(=O)N[C@@H]2c3cc(OC)c(OC)cc3C[C@H]2OCc2ccccc2)cc1 | -5.1% (inactive)
CCN1CCC(O)(/C=C/c2ccc(C)cc2)C(C(=O)/C=C/c2ccc(C)cc2)C1 (centres undefined) | 79.8% (active)
Cc1ccc(C(=O)N/C(=C\c2cccs2)C(=O)NCCc2ccccn2)cc1C | 5.1% (inactive)
Cc1nn2c(c1-c1ccccc1)N=C(c1ccco1)CC2c1ccccc1 (centres undefined) | -5.8% (inactive)
COC(c1ccccc1)(c1ccccc1)C(Oc1nc(C)cc(C)n1)C(=O)O (centres undefined) | 3.3% (inactive)
Cc1nnc(NC(=O)Nc2ccc(Cl)c(Cl)c2)s1 | 83.2% (active)
COc1cccc(C(=O)Nc2nnc(S(=O)(=O)N3CCOCC3)s2)c1 | -7.5% (inactive)
